Screens as filed in PubChem.
AmpC inh no det = Promiscuous and Specific Inhibitors of AmpC Beta-Lactamase (assay without detergent). AmpC nitrocefin hydrolysis, absorbance 480 nm, no detergent. Potency, µM (series often up to 28.7 µM), for the others: top-dose activity change, negative = inhibition. P00811. hit rate 1.8% among 71,000; note: % of control where 0% means no effect
Target sequence (P00811 whole entry, looked up): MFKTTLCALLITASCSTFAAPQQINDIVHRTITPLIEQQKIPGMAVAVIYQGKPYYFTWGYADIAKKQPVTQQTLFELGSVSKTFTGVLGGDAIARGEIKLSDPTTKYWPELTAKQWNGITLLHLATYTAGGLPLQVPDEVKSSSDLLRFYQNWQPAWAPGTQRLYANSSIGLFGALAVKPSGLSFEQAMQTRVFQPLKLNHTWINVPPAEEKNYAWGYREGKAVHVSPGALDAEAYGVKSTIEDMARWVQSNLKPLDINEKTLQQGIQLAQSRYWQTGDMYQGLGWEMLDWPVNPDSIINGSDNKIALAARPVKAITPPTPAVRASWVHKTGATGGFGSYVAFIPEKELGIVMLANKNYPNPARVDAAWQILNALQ
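AmpC, 20 mM phosphate pH 7.0; 15 min cpd preinc, RT; start with nitrocefin (800 uM stock); A480 kinetic read, 20 s intervals, 4 min. No-enzyme wells = negative control.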
AmpC inh det = Promiscuous and Specific Inhibitors of AmpC Beta-Lactamase (assay with detergent); P00811; purified AmpC, nitrocefin hydrolysis with detergent; Potency, µM (titrated, usually from 28.7 µM), for the others: at the top dose activity change, negative = inhibition; hit rate 0.09% among 71,000; AID 584, 2007; active = well fitted curve in the direction sought with a large enough effect; inconclusive = small, poorly fitted or top-dose-only effect; note: % is set by controls: 0 for no effect and ±100 for the full control effect
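E. coli AmpC (5.3 nM) in 20 mM phosphate pH 7.0 with 0.01% Triton X-100, preincubated 15 min RT with compound; nitrocefin (2 uL of 800 uM stock) hydrolysis followed by 480 nm absorbance every 20 s over 4 min.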
Prx2 Sm inh = Schistosoma Mansoni Peroxiredoxins (Prx2); AID 448, 2006; S. mansoni Prx2 activity coupled to TGR/GSH (TGR is thioredoxin glutathione reductase), NADPH fluorescence loss, qHTS; Schistosoma mansoni peroxiredoxin 2 (Prx2); Potency, µM; hit rate 0.07% among 65,000
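Prx2 activity was followed as the loss of NADPH fluorescence (ex 365/em 450 nm), read every 30 sec for 8 min after H2O2 start. The enzyme mix (50 nM Prx2, 25 nM TGR, GSH, NADPH; pH 7.4 phosphate buffer) was incubated with compound for 15 min at room temperature first.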
LT uptake inh = qHTS Assay for Anthrax Lethal Toxin Internalization | Cells, anthrax lethal toxin internalization, FRET ratio (460/530) | Potency, µM (titrated, usually from 40 µM), without a hit: at the top dose activity change, negative = inhibition, hits mostly inhibitors | hit rate 0.67% among 70,000 | AID 912, 2007; note: % is set by controls: 0 for no effect and ±100 for the full control effect; nearly all actives have a fitted effect of over 50% in size
Numbers without * were called inactive; ? = inconclusive; · = no result shown; [ ] = dose if it differs, or a comment. This is a sample that favours compounds with a hit; in the whole collection about 2.4% have one here. Unless noted, calls come from the whole dose curve. Potency is the fitted concentration of half-maximal effect.

SMILES | AmpC inh no det | AmpC inh det | Prx2 Sm inh | LT uptake inh
O=C(Nc1ccc(F)c(Cl)c1)c1ccc2c(=O)n3c(nc2c1)CCCCC3 | 16% | 2% | >57 | -13%
Cc1cccc(-c2nc(CS(=O)CC(=O)NC3CCCC3)c(C)o2)c1 (stereo not drawn) | 4µM*[single pt active] | 11% | >57 | 0%
CC(=O)OC1c2ccccc2C(=O)N1Cc1ccccc1Cl (stereo not drawn) | 4µM*[single pt active] | 9% | >57 | -5%
CCCC1(CCC)C(=O)NC(=NCc2ccccc2)NC1=O | -10% | 1% | >57 | 13µM*
Cn1c(=O)c(CCc2ccccc2)nc2cnc(N3CCNCC3)nc21 | 52% | -3% | >57 | 0%
COc1ccc(C(=O)CCC(=O)N2CCN(c3ccc(N4CCOCC4)nn3)CC2)cc1 | 68% | 10% | >57 | 5%
Cc1cccc2cc(C#N)c(SCC(=O)N3CCC(C)CC3)nc12 | 29% | -4% | >57 | -2%
N#Cc1nc(-c2ccccc2F)oc1NC1CCCCC1 | 4µM*[single pt active] | 11% | >57 | ?
Cn1c(=O)oc2cc(S(=O)(=O)Nc3ccc4c(c3)OCCO4)ccc21 | -5% | 9% | >57 | 2%
Cc1cc2nc(SCC(=O)Nc3nonc3C)c3c(c2cc1C)CCCC3 | 13µM* | 1% | >57 | -17%
CC(=O)O[C@H]1CC[C@]2(C)C(=CC[C@H]3[C@H]4C[C@H]5O[C@]6(CC[C@H](C)CN6)[C@H](C)[C@@H]5[C@]4(C)CC[C@@H]32)C1 | -7%[5.75 µM] | -4%[5.75 µM] | >57 | 3%[8 µM]
COCCCNC(=O)c1cc2c(=O)n(C)c3ccccc3c2n1C | 4µM*[single pt active] | 9% | >57 | 13%
CC1CCCCN1CCNC(=O)CC1Oc2ccccc2NC1=O (stereo not drawn) | 2.5µM*[single pt active] | 13% | >57 | ?
CCN(CC)CC[n+]1ccc2c(C)c3[nH]c4ccccc4c3c(C)c2c1 | -10%[5.75 µM] | -2%[5.75 µM] | >57 | 4µM*
Oc1cccc(Nc2nc(NCC3CCCO3)c3ccccc3n2)c1 (stereo not drawn) | 10µM* | -1% | >57 | -22%
COc1ccc(OC)c(NC(=O)C2COc3ccccc3O2)c1 (stereo not drawn) | 8% | 10% | · | 13µM*
N#CC(C#N)=NNc1cccc(Cl)c1 | · | · | · | 2.5µM*
Cc1ccc(OCC(=O)Nc2ccc(S(=O)(=O)Nc3onc(C)c3C)cc2)cc1 | 2% | -2% | >57 | 0%
O=C(Nc1nc(-c2ccccn2)cs1)C1COc2ccccc2O1 (stereo not drawn) | 10% | 12% | >57 | ?
COc1ccc(C2CC(c3cccc(C)c3)n3ncnc3N2)cc1 (stereo not drawn) | 4µM*[single pt active] | 15% | >57 | -2%
COc1ccc(CNC(=O)Cn2nc(C(F)(F)F)c3c2CCC3)cc1 | 7% | -2% | >57 | -5%
O=S(=O)(O)F | -14% | 17% | · | -28%
O=C1CC(c2ccc(S(=O)(=O)NCc3ccncc3)cc2)CN1 (stereo not drawn) | 4µM*[single pt active] | 14% | >57 | -3%
CC(=O)O[C@@H]1CC[C@]2(C)C(=C[C@@H]([C@@H]3C=C4C[C@@H](OC(C)=O)CC[C@]4(C)C4=C3[C@H]3C[C@@H]5O[C@@]6(CC[C@H](C)CO6)[C@@H](C)[C@@H]5[C@@]3(C)CC4)C3=C2CC[C@@]2(C)[C@H]4[C@@H](C)[C@]5(CC[C@H](C)CO5)O[C@@H]4C[C@H]32)C1 | 50%[5.75 µM] | -5%[5.75 µM] | >57 | 16%[8 µM]
CCOc1ccc(C(=O)Nc2cc(C)on2)cc1 | 0% | 7% | · | -4%
SMILES | AmpC inh no det | AmpC inh det | Prx2 Sm inh | LT uptake inh
COc1ccc2c(c1)c(CC(=O)O)c(C)n2C(=O)c1ccc(Cl)cc1 | -1% | 3% | >57 | ?
N#Cc1c(C(F)(F)F)cc(C2CC2)[nH]c1=O | 4µM*[single pt active] | 15% | >57 | -11%
Cc1ccc(OP(=O)(Oc2ccc(C)cc2)Oc2ccc(C)cc2)cc1 | -21% | 17% | · | -14%
Cn1c(Cn2c(=O)sc3ccccc32)nnc1SCC(=O)Nc1cccc(F)c1 | 4µM*[single pt active] | 13% | >57 | -2%
C=C(CO)[C@H]1Cc2c(ccc3c2O[C@H]2COc4cc(OC)c(OC)cc4[C@@H]2C3=O)O1 | 44% | 1% | >57 | ?
CC(=O)n1nc(-c2ccco2)nc1SCc1ccccc1 | ? | -2% | ? | 7.9µM*
O=C1OC(NC(=O)c2ccccc2)C(n2cc(CO)nn2)=C1Cl (stereo not drawn) | -8% | -4% | >57 | 13µM*
CC1CCN(CC[C@@H]2CCCN2S(=O)(=O)c2cccc(O)c2)CC1 | -1% | -1% | >26 | 9%
CC[C@H]1CC[C@H]2[C@@H]3CC=C4C[C@H](OC(C)=O)[C@@H](N)C[C@@]4(C)[C@H]3CC[C@@]12C | 7%[5.75 µM] | -2%[5.75 µM] | >57 | ?
CCCCN(CC)CCNC(=O)c1cc2c(=O)n(C)c3ccccc3c2n1C | 4µM*[single pt active] | 10% | >57 | 5µM*
O=C(NCCN1CCCC1)C1(S(=O)(=O)c2ccc(Cl)cc2)CC1 | -4% | -4% | >57 | -1%
CCCCn1c(NCc2ccccc2O)nc2ccccc21 | 4µM*[single pt active] | 14% | >57 | -13%
Cc1ccc(-c2nnc3n2N=C(c2ccccc2)CS3)cc1 | 8% | 13% | >57 | -18%
O=C(Nc1nc(-c2cccs2)cs1)c1cccc(S(=O)(=O)N2CCCCC2)c1 | 7.9µM* | -3% | >57 | ?
COc1cccc2c1C(=O)c1c(O)c3c(c(O)c1C2=O)C[C@](O)(/C(C)=N\O)C[C@@H]3O[C@H]1C[C@H](N)[C@@H](O)[C@H](C)O1 | 23%[5.75 µM] | 2%[5.75 µM] | >57 | 2%[8 µM]
Cn1c(=O)c2c(nc(C(=N)SCC(=O)O)n2C)n(C)c1=O | -9%[5.75 µM] | -2%[5.75 µM] | >57 | -24%[8 µM]
CCOc1ccc(C2CC(c3ccc(F)cc3)n3ncnc3N2)cc1 (stereo not drawn) | 4µM*[single pt active] | 12% | >57 | -13%
Cc1ccc2nc(NC(=O)CNS(=O)(=O)c3ccc(Br)s3)sc2c1 | -23% | 9% | >57 | ?
COc1ccc(OCCSc2ncnc3nc[nH]c23)cc1 | 4µM*[single pt active] | 11% | >57 | -7%
CCc1cccc2c3c([nH]c12)[C@](CC)(CC(=O)O)OCC3 | 3% | -3% | >57 | 5%
COc1cccc(Cn2nnc(C(=O)Nc3ccc(C)cc3)c2N)c1 | 4µM*[single pt active] | 12% | >57 | 1%
Cn1c(Cn2c(=O)sc3ccccc32)nnc1SCC(=O)N1CCCC1 | 4µM*[single pt active] | 27% | >57 | 29%
CN(C)CCNC(=O)c1cc2c(=O)n(C)c3ccccc3c2n1C | ? | 14% | >57 | 13µM*
COc1cccc(C2CC(c3ccccc3)Nc3nc(N)nn32)c1 (stereo not drawn) | 4µM*[single pt active] | 9% | >57 | 4%
O=C(O)Cn1c(=O)oc2cc(S(=O)(=O)NC3CCCCC3)ccc21 | 2.5µM*[single pt active] | 11% | >57 | -3%
N=c1ccn2c(n1)O[C@@H]1[C@@H](O)[C@H](CO)O[C@H]12 | 1% | -1% | >57 | 0%
Cc1nc2ccc(S(=O)(=O)NC(C(=O)NCc3ccco3)C(C)C)cc2s1 (stereo not drawn) | 4µM*[single pt active] | 14% | >57 | -9%
CCCC[C@@H]1C[C@H]1C(NC(=O)c1ccco1)c1ccc(Cl)cc1 (stereo partly drawn) | 10µM*[single pt active] | -4% | >57 | ?
N[C@H](Cn1cc(I)c(=O)[nH]c1=O)C(=O)O | 2% | -3% | >57 | ?
